Measurements: PubChem BioAssay (NCI)
About 79,000 compounds went through this panel and 15% of them were active in at least one assay; those are over-represented in the sample as a whole. Values without a mark were called inactive. The source made the active and inactive calls. Rule as the data show it: active = growth inhibition above about 70%; inactive = the rest.

How the values were obtained:
[1] = NCI Yeast Anticancer Drug Screen. Data for the rad50 strain (AID 155);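 also: 0% = growth of vehicle-only cultures of the same strain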; conditions: S. cerevisiae rad50 strain growth inhibition, hits give high values
Method in brief: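 Inhibition values express reduced yeast growth in compound-treated cultures relative to vehicle-treated controls.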

[2] = NCI Yeast Anticancer Drug Screen. Data for the mec2-1 strain (AID 157); conditions: S. cerevisiae mec2-1 strain, hits give high values
Method in brief: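 Using mec2-1 yeast: add compound, measure growth, express inhibition versus vehicle-treated cultures.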

[3] = NCI Yeast Anticancer Drug Screen. Data for the sgs1 mgt1 strain (AID 161);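 also: 0% = growth of cultures given vehicle only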; conditions: S. cerevisiae sgs1 mgt1 strain, hits give high values
Method in brief: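 Percent growth inhibition was derived by comparing compound-exposed mutant yeast with vehicle-exposed cultures. The strain carries alterations in DNA damage repair.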

[4] = NCI Yeast Anticancer Drug Screen. Data for the cln2 rad14 strain (AID 165);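 also: 0% = growth equal to vehicle treated cultures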; conditions: S. cerevisiae cln2 rad14 strain, hits give high values
Method in brief: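 Yeast strain cln2 rad14, bearing defects in cell cycle control and DNA repair, serves as the test system; values reflect growth inhibition compared with vehicle.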

[5] = NCI Yeast Anticancer Drug Screen. Data for the bub3 strain (AID 167); conditions: S. cerevisiae bub3 mutant strain, hits give high values
Method in brief: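 Steps: expose the mutant yeast strain to compound; grow alongside vehicle-treated cultures; measure growth; express inhibition against the vehicle cultures.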

[6] = NCI Yeast Anticancer Drug Screen. Data for the mlh1 rad18 strain (AID 175); conditions: S. cerevisiae mlh1 rad18 strain growth inhibition, hits give high values
Method in brief: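 Steps: expose repair-defective yeast to compound; measure growth; express inhibition against vehicle-treated controls.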

[7] = at 5.0 µM (retest, dose inferred, filed as 0.5)
[8] = at 50.0 µM (retest, dose inferred, filed as 5.0)

| SMILES | growth inhibition [1, 7] | growth inhibition [1, 8] | growth inhibition ([1]; at 50.0 µM) | growth inhibition [2, 7] | growth inhibition [2, 8] | growth inhibition ([2]; at 50.0 µM) | growth inhibition [3, 7] | growth inhibition [3, 8] | growth inhibition ([3]; at 50.0 µM) | growth inhibition [4, 7] | growth inhibition [4, 8] | growth inhibition ([4]; at 50.0 µM) | growth inhibition [5, 7] | growth inhibition [5, 8] | growth inhibition ([5]; at 50.0 µM) | growth inhibition [6, 7] | growth inhibition [6, 8] | growth inhibition ([6]; at 50.0 µM) |
| --- | --- | --- | --- | --- | --- | --- | --- | --- | --- | --- | --- | --- | --- | --- | --- | --- | --- | --- |
| COc1ccc(NP(=S)(Nc2ccc(OC)cc2)c2ccccc2)cc1 | 2% | 54% | 55% | -2% | 57% | 58.1% | 6% | 65% | 49.6% | 3% | 51% | 68.2% | -1% | 78% (active) | 67.6% | 5% | 58% | 28.9% |
| CS/C([S-])=N/N=C(C)C.CS/C([S-])=N/N=C(C)C.[Ni+2] | 34% | 94% (active) | 93.8% (active) | 19% | 96% (active) | 57% | 28% | 97% (active) | 83.7% (active) | 11% | 89% (active) | -13.8% | 72% (active) | 96% (active) | 79.8% (active) | 72% (active) | 97% (active) | 74.8% (active) |
| CNCC(O)c1cn(C)c2ccccc12 (configuration not stated) | 4% | 0% | 45% | 4% | 3% | 20.6% | 3% | 5% | 25.1% | 6% | 2% | 22.1% | 4% | 0% | 48.9% | 0% | -2% | 40.9% |
| CC(C)=[CH][Sb]([Br])([CH]=C(C)C)([CH]=C(C)C)[c]1ccccc1 | -9% | 8% | 56.5% | -14% | 27% | 45.8% | -14% | 16% | 32.5% | -19% | 6% | -11.8% | -3% | 22% | 64.9% | -11% | 10% | 40.5% |
| [CH3][Sn]([CH3])([Cl])[c]1cc[c]([Sn]([CH3])([CH3])[Cl])cc1 | 26% | 84% (active) | 78% (active) | -1% | 50% | 72.5% (active) | 6% | 80% (active) | 85.5% (active) | 11% | 63% | 77% (active) | 10% | 80% (active) | 81.3% (active) | 20% | 87% (active) | 80.2% (active) |
| CCC1(O)C(=O)OCc2c1cc1n(c2=O)Cc2cc3cc([N+](=O)[O-])ccc3nc2-1 (configuration not stated) | 76% (active) | 95% (active) | 77.9% (active) | 10% | 46% | 43.4% | 21% | 33% | 24.9% | 14% | 8% | -2.9% | 13% | 10% | -21.3% | 10% | 32% | 59.5% |
| [Cl][Sn]([Cl])([c]1ccccc1)[c]1ccccc1.c1ccncc1.c1ccncc1 | 93% (active) | 97% (active) | 98% (active) | 61% | 99% (active) | 99.1% (active) | 94% (active) | 99% (active) | 99% (active) | 71% (active) | 98% (active) | 98.8% (active) | 92% (active) | 98% (active) | 97.9% (active) | 95% (active) | 96% (active) | 98.7% (active) |
| CN(C)CCN(C)P12(Oc3ccccc3O1)Oc1c(Cl)c(Cl)c(Cl)c(Cl)c1O2 | -8% | 6% | 99% (active) | 9% | 14% | 99.2% (active) | -10% | 9% | 99% (active) | -19% | 22% | 99.1% (active) | -10% | 12% | 99.1% (active) | 0% | 16% | 97.6% (active) |
| C[CH2][Sn]([Cl])([CH2]C)[O][Sn]([Cl])([CH2]C)[CH2]C | 6% | 90% (active) | 85.2% (active) | 4% | 89% (active) | 96.2% (active) | 6% | 94% (active) | 72.2% (active) | -3% | 86% (active) | 95% (active) | 6% | 88% (active) | 96.7% (active) | 8% | 83% (active) | 84.9% (active) |
| Cc1ccc2c(c1)SP(=S)(c1ccccc1)N2 (configuration not stated) | 6% | 99% (active) | 99.2% (active) | 4% | 99% (active) | 99.5% (active) | 8% | 97% (active) | 99.3% (active) | 15% | 97% (active) | 54.4% | 0% | 99% (active) | 98.8% (active) | 3% | 99% (active) | 98% (active) |
| Cc1cccc2cc3ccccc3cc12 | 29% | 99% (active) | 95.3% (active) | 50% | 99% (active) | 97% (active) | 43% | 99% (active) | 85.9% (active) | 58% | 99% (active) | 91.1% (active) | 68% | 99% (active) | 95.7% (active) | 70% (active) | 99% (active) | 96.9% (active) |
| FC(F)(F)c1cccc(CCl)c1 | -1% | 3% | 24.8% | 0% | 1% | -5.7% | -1% | 1% | -17.4% | -5% | -6% | -20.2% | -3% | 7% | -8.25% | -2% | 4% | 38.5% |
| CSc1ccc2c(c1)c(CCN)c(C)n2Cc1ccccc1Cl | 3% | 100% (active) | 99.5% (active) | 0% | 100% (active) | 99.5% (active) | 12% | 99% (active) | 99.3% (active) | -31% | 98% (active) | 98.5% (active) | -7% | 99% (active) | 99.5% (active) | 13% | 99% (active) | 99.4% (active) |
| CCN(CCCl)c1ccc(/C=C/C2=[N+](C)c3ccccc3C2(C)C)c(C)c1 | -5% | 98% (active) | 62% | -1% | 99% (active) | 98.2% (active) | -8% | 98% (active) | 96.8% (active) | -4% | 97% (active) | 71.5% (active) | -6% | 99% (active) | 99.2% (active) | -1% | 98% (active) | 60.8% |
| Cc1oc2c([N+](=O)[O-])cccc2c1[N+](=O)[O-] | 98% (active) | 98% (active) | 99.5% (active) | 99% (active) | 99% (active) | 99.8% (active) | 99% (active) | 98% (active) | 99.6% (active) | 98% (active) | 98% (active) | 98.8% (active) | 99% (active) | 99% (active) | 52.2% | 98% (active) | 98% (active) | 99.7% (active) |
| CC(C)C1(NC(=O)C2C=C3c4cccc5[nH]cc(c45)CC3N(C)C2)OC2(O)C3CCCN3C(=O)C(Cc3ccccc3)N2C1=O (configuration not stated) (tested in a mixture with another compound) | 22% | 97% (active) | 98.2% (active) | 4% | 99% (active) | 98.6% (active) | 4% | 96% (active) | 98.7% (active) | 6% | 98% (active) | 96.8% (active) | 7% | 98% (active) | 97.5% (active) | 6% | 98% (active) | 96.8% (active) |
| CCOc1ccc(/C=C/[N+](=O)[O-])cc1[N+](=O)[O-] | 11% | 98% (active) | 95.6% (active) | 7% | 99% (active) | 99.6% (active) | 9% | 99% (active) | 99.5% (active) | 16% | 99% (active) | 99% (active) | 9% | 99% (active) | 99.3% (active) | 12% | 99% (active) | 99.3% (active) |
| CC[C@](C)(O)C(=O)O[C@H]1C(=O)O[C@@H]2C[C@H]3C(C)=CC(=O)[C@@H](O)[C@]3(C)[C@H]3[C@@]4(O)OC[C@]32[C@@H]1[C@@H](C)[C@H]4O | 17% | 94% (active) | 68% | 21% | 90% (active) | 46.6% | 14% | 91% (active) | 61.8% | 33% | 97% (active) | 71.6% (active) | 6% | 97% (active) | 70.3% (active) | 9% | 94% (active) | 74.3% (active) |
| O=C1C(=O)c2cccc3cccc1c23 | 8% | 79% (active) | 64.2% | 8% | 51% | 30.4% | 3% | 34% | 21.1% | 6% | 50% | -3.15% | 13% | 82% (active) | 13.2% | 1% | 63% | 22.9% |
